Laboratory results from the supplement of paper PMC11417369.
± gives the standard deviation of the averaged measurements. Whole data set: some 25,000 sequences, median “ln(normalized median fluorescence intensity)” near 10, cut for the highest 2% near 12. The list comes from a sample in which the highest values are over-represented; it also holds similar and randomly drawn sequences.

test system: PfAP2-G AP2 domain (GST-tagged); assay: gcPBM binding intensity (ln(normalized median fluorescence intensity)); higher = stronger DNA binding
Summary of the method: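 For binding intensity, the highest Masliner-normalised natural-log median intensity across replicate spots of either probe orientation was taken. Protein bound to the array was stained with Alexa488 anti-GST antibody and scanned at 488 nm. The protein, GST-tagged P. falciparum DNA-binding domains from E. coli at about 25 μg on average, had been applied for 1 h to an Agilent 4 × 180k array of primer-extended double-stranded 36-bp intergenic genomic probes and negative controls.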

| Sequence | gcPBM binding intensity (ln) |
| --- | --- |
| TTTGAGATGTGGTGTACACAAAATTAGGTACACATC [CACACA_site5773] | 12 ± 0.85 |
| AATTTAATATAATGCACACATAAAAAAAAAATCAAA [CACACA_site1] | 10.1 ± 0.18 |
| ATATGTTCCGAAGGTTGTACACACATAGAAATATAC [XGTACX_site8227] | 11.6 ± 1 |
| ATCTAAACCTTTTGAGCACACATATATATATATATA [CACACA_site8526] | 10.4 ± 0.3 |
| TATATATATATGTGTACACAAAAAATATTATATTAT [CACACA_site5505] | 11.9 ± 0.93 |
| TTTGTATAATACATGTGTACGTATTTTTATATAAAT [XGTACX_site8656] | 11.6 ± 0.95 |
| GAAAACAAAATGGTAACACACAAATGTAAATAGTAT [CACACA_site2113] | 10.14 ± 0.064 |
| ATACATTCTAATACGTGTACATATATATATATATAT [XGTACX_site1881] | 11.4 ± 0.81 |
| TTTTTTTTTTTTAGAGTACACACTTTTTTACATTTA [CACACA_site3836] | 11.4 ± 0.83 |
| AAAAAAAAAAAAAAAAGTACACATCATTTTATGAAA [XGTACX_site1402] | 11.7 ± 0.76 |
| GAAAAGTAGACAATATGTACATATAGTATTTATAAA [XGTACX_site878] | 11.1 ± 0.69 |
| AAAATTAAAAAGAACACACAAATATATCTATAATAA [CACACA_site7660] | 9.81 ± 0.26 |
| TATATATATTTATGTACACACATATATACCTTTCAT [CACACA_site5479] | 11.4 ± 0.86 |
| TTTTTTTGCGCGGGAAGAATAAAATTTATAGAATAT [TGCATGCA_negctrl_site306] | 10.4 ± 0.36 |
| TATTCCCCCCAACACACACACACACCGACATACCAC [CACACA_site8723] | 11.8 ± 1.1 |
| AGACATTAATGAAGGTGTACATATATTTGACAGAAT [XGTACX_site655] | 11.6 ± 1 |
| TTAAAATTAAAATACGTACACACCTTATCTTTTTGG [CACACA_site7982] | 11.6 ± 0.81 |
| TTATTTATATTTTTTTGTACACATATTGTATACATA [XGTACX_site1178] | 11.5 ± 0.86 |
| CCAATAATATATAGAAGTACAGAAAAAAAAAAAAAA [XGTACX_site2049] | 11.5 ± 1.1 |

| Sequence | gcPBM binding intensity (ln) |
| --- | --- |
| GCACTCGTAAAAAGCACACATATAAAAACATTTATA [CACACA_site322] | 10.2 ± 0.26 |
| TAAATTATATTATGCACACTTAAAAATATATTTAAC [CACACA_site3512] | 10.07 ± 0.085 |
| ATATGTATTAAGTGTACACATATAATGGGTTTGTTA [CACACA_site5682] | 11.7 ± 0.95 |
| TTATAGTAATAATAATGTACATTTATACACATATAT [XGTACX_site1965] | 10.9 ± 0.47 |
| GTTTGTATAGGTTCATGTACAAAAAAAAAAAAAAAA [XGTACX_site537] | 11 ± 0.83 |
| ATATAATAGAAGTGTACACACATATTTATGTCTGTA [CACACA_site3121] | 11.5 ± 0.74 |
| AATTCATTTTACCCATGTACACAATTATATTTTATA [XGTACX_site4127] | 11.6 ± 0.83 |
| TAAACAGATATATTTTGTACATATTGTATATTTTGT [XGTACX_site713] | 10.6 ± 0.28 |
| TTTTTTTTTTTAATATGTACGTAAAATAAGTTTAAA [XGTACX_site6495] | 11.4 ± 0.95 |
| TAATTGTACGCCAATACACACAGAATTATAATGTAG [CACACA_site6201] | 11.5 ± 1 |
| AAAAATTACCCTTGTGTACACATATATTATCTGTAT [CACACA_site4513] | 11.6 ± 0.95 |
| TATCCATTATTTAAAAGTACAAAAAACGATTTACAC [XGTACX_site2979] | 11.3 ± 0.8 |
| ATTTTTTTTTTTATGTGTACATATATTTTTTTAATT [XGTACX_site7921] | 11.6 ± 0.97 |
| ACAGACGTTCAAAGGTGTACGCAAAATGAATAATAT [XGTACX_site7565] | 11.6 ± 1 |
| AAAATTTCTTTTTTTTGTACATATATAATAATATAT [XGTACX_site7107] | 10.9 ± 0.62 |
| TGTAAATATAAATGTAATAAATATGTAAAAATAAAT [XGTACX_negctrl_site171] | 9.79 ± 0.13 |
| AAATGAAATAAATGTAGTACACATATACAATATATA [XGTACX_site6951] | 11.7 ± 1.1 |
| TATGTATATATATAAAGTACGCAAATTTATAATAAG [XGTACX_site8744] | 11.5 ± 0.98 |
| AACACCAATTCATATGCACACACATCTGCATATTAT [CACACA_site8523] | 10.12 ± 0.078 |

| Sequence | gcPBM binding intensity (ln) |
| --- | --- |
| AGTATACTCGGACACACACACACATATATATATATA [CACACA_site5031] | 11.1 ± 0.51 |
| ATATATATATATATGTGTACACAACAAAATAAAAAA [XGTACX_site7378] | 11.7 ± 0.79 |
| TTATTAAATTTTTTTTGTACTTATATATATATATAT [XGTACX_site2443] | 11.2 ± 0.79 |
| TAATTTTCATATTTCTGTACATATATTATAAATATA [XGTACX_site3480] | 11 ± 0.69 |
| TAATTATTATTAATAGTACACACTATGGCATTTCAA [CACACA_site2488] | 11.1 ± 0.84 |
| TATTTTTAAAATATAAGTAAAAAAATAATATAAACT [TGCATGCA_negctrl_site283] | 10.1 ± 0.11 |
| TAGGTGTTAAAAAATACACACACAAAAAAAAAAAAA [CACACA_site7927] | 9.93 ± 0.45 |
| AAATGGAAAAGGTGTACACAAAAAAAAGGGAAAAGC [CACACA_site5331] | 11.7 ± 1.2 |
| TATTTGATAAAAAAAAGTACTAGAATTTCGCTTTTG [XGTACX_site7754] | 11.1 ± 0.7 |
| ATTTTCTTATATATATTTTGTATATATTTTGTACAT [CACACA_negctrl_site1496] | 10.5 ± 0.39 |
| AAAACTATAATGAATAGTACATAAAAATGGATATAT [XGTACX_site6056] | 11 ± 0.5 |
| AGAATTAAAATAATACGTACACACATGTATAATACA [XGTACX_site1878] | 11.5 ± 0.82 |
| TGAAATTTTTATACATGTACAAAATTAAATATAACA [XGTACX_site7324] | 10.8 ± 0.49 |
| ATATATTCATTTTTATGTACGTAAATTGTAAATTGG [XGTACX_site8242] | 11.6 ± 0.92 |
| AAAAAAAAAAAAAGTACACACTTTTGCGTACAAGTA [CACACA_site5672] | 11.9 ± 0.83 |
| ATATATATATATAAATGTACATTGTGTGTTGTAAGA [XGTACX_site2434] | 10.8 ± 0.38 |
| AAAACTATTAAATGTAGTACATAATTATTGAAATAA [XGTACX_site8716] | 11.6 ± 0.91 |
| TTAAAAAAAAAAAAAAGTACATAAGTATATATAATA [XGTACX_site4295] | 11.7 ± 1 |
